Paper PMC6792352, “Limited Chemical Structural Diversity Found to Modulate Thyroid Hormone Receptor in the Tox21 Chemical Library” (Environmental Health Perspectives, 2019)

tested on: thyroid hormone receptor (endogenous TRα and TRβ); set-up: species or system GH3-TRE-Luc (rat pituitary); GH3-TRE-Luc luciferase reporter, antagonist mode against 1 nM T3, loss of signal, qHTS; conditions: read-out: Average AC50 (uM) GH3-TRE-Antag, antagonist mode, 1 nM T3, no GH3 cytotoxicity hit

Compound | AC50 [µM]
CCOc1ccc2nc3cc(N)ccc3c(N)c2c1 [Ethacridine lactate hydrate] | 40.1
COCCCOc1ccnc(C[S+]([O-])c2nc3ccccc3[nH]2)c1C (stereo not shown) [Rabeprazole sodium] | 51.1
CCCCCCCCCCO[C@@H]1O[C@H](CO)[C@@H](O)[C@H](O)[C@H]1O [Decyl beta-D-glucopyranoside] | 68.4
CCOCN(C(=O)CCl)c1c(C)cccc1CC [Acetochlor] | 75.3
CCC(C)(C)C(=O)OC1=C(c2ccc(Cl)cc2Cl)C(=O)OC12CCCCC2 [Spirodiclofen] | 51.5
CC/C=C/CCCCCCCCC1CC(=O)OC1=O (stereo not shown) [(Tetrapropenyl)succinic anhydride] | 65.5
O=C1OC(OC(=O)c2cccnc2Nc2cccc(C(F)(F)F)c2)c2ccccc21 (stereo not shown) [Talniflumate] | 9.92
CN1C(=O)[C@@H](NC(=O)c2cc3ccccc3[nH]2)N=C(c2ccccc2)c2ccccc21 [Devazepide] | 6.13
CC(C)CCC[C@@H](C)[C@H]1CC(=O)C2=C3CC[C@H]4C[C@@H](O)CC[C@]4(C)[C@H]3CC[C@@]21C [Colestolone] | 7.21
O=S1(=O)c2cccc3cccc(c23)N1CCCN1CCN(c2ccc(F)cc2)CC1 [Fananserin] | > 50
Cc1cccc(C(C)(C)C)c1O [2-tert-Butyl-6-methylphenol] | 75.7
c1ccc(-c2cccc(-c3ccccc3)c2)cc1 [1,1':3',1''-Terphenyl] | 50.3
C=CC[C@]1(O)CC[C@H]2[C@@H]3CCC4=CC(=O)CCC4=C3C=C[C@@]21C [Altrenogest] | 11.8
